# According to PubChem BioAssay (EPA / NIEHS):
# Values joined by “and” are separate entries in the source; they are usually repeats but may differ in a detail not shown here. Equal entries are not always repeated. Active and inactive are the calls of the source. How the source made its calls: active means hit-call score of the fitted dose curve at least 0.9, where 1 is the maximum; inactive means score below 0.9.
# Test: BSK_4H_SRB: Viability Assessment in the BioMAP Diversity Plus: 4H Assay (AID 2283027);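 further: cells exposed to compound for 24 h before staining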;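 on AC50: curves fitted both ways versus DMSO so AC50 may be loss or gain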
# Settings: primary human endothelial cells (HUVEC)
# Method: BSK_4H is a cell-based, multiplexed-readout assay that uses umbilical vein endothelium, a human vascular primary cell, with measurements taken at 24 hours after chemical dosing in a 96-well plate.BSK_4H_SRB is an assay component measured in the BSK_4H assay. It measures […] related to cell death using Sulforhodamine staining technology.Data from the assay component BSK_4H_SRB was analyzed into 1 assay endpoint. This assay endpoint, BSK_4H_SRB, was analyzed with bidirectional fitting relative to DMSO as the negative control and baseline of activity. Using a type of viability reporter, gain or loss-of-signal activity can be used to understand changes in the signaling. Furthermore, this assay endpoint can be referred to as a primary readout, because this assay has produced multiple assay endpoints where this one serves a signaling function. To generalize the intended target to other relatable targets, this assay endpoint is annotated to the cell morphology intended target family, where the subfamily is cell conformation.
# The levels of cell surface (or secreted, indicated by the prefix "s") biomarker endpoints were measured by ELISA. Overt cytotoxicity to cells in confluent adherent cultures (all systems other than the BT system) was assessed by measuring total protein levels using sulforhodamine B (SRB) staining in parallel cultures at the time of biomarker measurements, indicated as SRB endpoints. For proliferation assays for adherent cell types, individual cell types are cultured at sub-confluence and relative cell numbers quantified by SRB staining at time points optimized for each system (48 h: 3C and CASM3C systems; 72 h: BT and HDF3CGF systems; 96 h: SAg system). SRB was performed by staining cells with 0.1% SRB after fixation with 10% TCA and reading wells at 560 nm.Viability and proliferation of PBMC (T cells) was quantified by Alamar Blue reduction for the SAg and BT systems. For PBMC viability (referred to as PBMC Cytotoxicity within the assay endpoint names), cells were plated (75,000/well in a 96-well plate) and then chemical samples added for 1 h before addition of activators, SEB and TSST-1 (20 ng/mL final concentration each). Cells were incubated for 90 h. Then, Alamar Blue (20 uL/well) (Invitrogen, Cat DAL1100) was added for 6 h, and the plates were read with a fluorescence microplate reader at 546/580 nm (excitation/emission). For PBMC proliferation, cells were plated and activated as above but incubated for only 16 h prior to addition of Alamar Blue. Plates were read after 6 h.
Structure (SMILES),outcome,AC50
CC(CN=Cc1ccccc1O)N=Cc1ccccc1O (stereo not given),inactive,
Oc1c(Cl)cc(Cl)c(Cl)c1Cc1c(O)c(Cl)cc(Cl)c1Cl,,6.35 µM (active)
CS(=O)(=O)c1ccc(C2=C(c3ccccc3)C(=O)OC2)cc1,inactive,
CS(=O)(=O)OCCCCOS(C)(=O)=O,inactive,
CCCCCC(C=O)=Cc1ccccc1,,34.1 µM (active)
CSCCC=O,inactive,
CC1(C)C2=CCCC(C)(C)[C@]23CC[C@H]1C3,inactive,
O=C1OC[C@H](Cc2cccc(O)c2)[C@H]1Cc1cccc(O)c1,inactive,
C=C(C)C(=O)OCCOCCOCCOCCOC(=O)C(=C)C,inactive,
CCCCOC(=O)CCCCCCCC(=O)OCCCC,inactive,
O=CN1CCOCC1,inactive,
CCC(C)c1cc([N+](=O)[O-])cc([N+](=O)[O-])c1OC(=O)OC(C)C (stereo not given),,13.9 µM (active)
c1ccc(CCc2ccccc2)cc1,,31 µM (active)
c1ccc(Oc2ccccc2)cc1,,31.3 µM (active)
CN(c1nccc(=O)[nH]1)C1CCN(c2nc3ccccc3n2Cc2ccc(F)cc2)CC1,inactive,
Cc1cc(CCC(=O)OCCOCCOCCOC(=O)CCc2cc(C)c(O)c(C(C)(C)C)c2)cc(C(C)(C)C)c1O,inactive,
COc1cc(Cl)c(OC)cc1N,inactive,
CN(C)C(=O)Nc1ccc(Oc2ccc(Cl)cc2)cc1,inactive,
O=C1OC2(c3ccccc31)c1ccc(O)c(Br)c1Oc1c2ccc(O)c1Br,inactive,
CC=Cc1ccc(OCC)c(O)c1,inactive,

Structure (SMILES),outcome,AC50
CC1(C)CCC[C@]2(C)[C@H]3CCO[C@]3(C)CC[C@@H]12,,32.1 µM (active) and 33.9 µM (active)
CCCCN(CCCC)C(=O)N(CCCC)CCCC,,8.59 µM (active)
CN(C)C(=S)SC(=S)N(C)C,,19.9 µM (active)
CCOC(=O)C(C#N)=C(c1ccccc1)c1ccccc1,inactive,
CC(C)(N=C=O)c1cccc(C(C)(C)N=C=O)c1,inactive,
C[C@@H]1CCN(C(=O)[C@H](CCCN=C(N)N)NS(=O)(=O)c2cccc3c2NC[C@H](C)C3)[C@@H](C(=O)O)C1,inactive,
C=C(C)[C@H]1CC=C(C)C(=O)C1,inactive,
C1=CC2C3C=CC(C3)C2C1 (stereo not given),inactive,
CCCCCCC(CO)CCCC (stereo not given),inactive,
CCN(CC)C(=O)N(CC)CC,inactive,
CCCCCCCCCCCCCCCC(=O)OC/C=C(C)/C=C/C=C(C)/C=C/C1=C(C)CCCC1(C)C,inactive,
C=CC(C)(O)CCC=C(C)C (stereo not given),inactive,
C=C(C)C(=O)OCCOCCOCCOC(=O)C(=C)C,inactive,
COc1ccc(CCN2CCC(Nc3nc4ccccc4n3Cc3ccc(F)cc3)CC2)cc1,,2.49 µM (active)
C=C(C)C(=O)OCC(CC)(COC(=O)C(=C)C)COC(=O)C(=C)C,,9.41 µM (active)
CC(C)(C)CC(C)(C)c1ccc(OCCOCC[N+](C)(C)Cc2ccccc2)cc1,,5.82 µM (active)
CC(=O)c1c(C)c([N+](=O)[O-])c(C(C)(C)C)c([N+](=O)[O-])c1C,inactive,
CC(C=O)Cc1ccc(C(C)(C)C)cc1 (stereo not given),,30.1 µM (active)
CC(=O)C1(C)CC2=C(CCCC2(C)C)CC1C (stereo not given),,6.99 µM (active)
CC(=O)Nc1ccc(C(=O)CCl)cc1,,6.69 µM (active)
